The text below walks through data of PubChem BioAssay (EPA / NIEHS).

Each structure is given as a SMILES string. The source made the active and inactive calls. Rule for the calls: active = hit-call score of the fitted dose curve at least 0.9, where 1 is the maximum; inactive = score below 0.9.

Read-out in assay [1]: Vascular cell adhesion molecule 1 (VCAM1), VCAM1 (gene 7412)
As to the kind of experiment: BSK_4H_VCAM1: BioMAP Diversity Plus: 4H Assay for Vascular cell adhesion molecule 1 (VCAM1) Biomarker Activity (AID 2283033).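 For outcome: cell-surface VCAM-1 protein measured by ELISA.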 Particulars: primary human endothelial cells (HUVEC); actives raise or lower the signal. Put shortly:
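ELISA read-out of VCAM-1 on human umbilical vein endothelium 24 hours after chemical dosing; gain or loss of signal was fitted relative to DMSO, with sulforhodamine B staining of parallel cultures flagging overt cytotoxicity.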

Read-out in assay [2]: Interferon-gamma inducible Protein 10 (IP10), CXCL10 (gene 3627)
As to the kind of experiment: BSK_BE3C_IP10: BioMAP Diversity Plus: BE3C Assay for Interferon-gamma inducible Protein 10 (IP10) Biomarker Activity (AID 2283034). The conditions noted are these: primary human bronchial epithelial cells; actives raise or lower the signal. Put shortly: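 Chemical is dosed onto human lung bronchial epithelial primary cells, cultures are incubated 24 h, and IP-10 is then quantified by ELISA. Gain or loss of signal is fitted in both directions relative to DMSO.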

Read-out in assay [3]: Monokine induced gamma interferon (MIG), CXCL9 (gene 4283)
As to the kind of experiment: BSK_BE3C_MIG: BioMAP Diversity Plus: BE3C Assay for Monokine induced gamma interferon (MIG) Biomarker Activity (AID 2283035).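 For outcome: MIG protein measured by ELISA in BE3C cultures after 24 h of dosing.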 Particulars: primary human bronchial epithelial cells; actives raise or lower the signal. In a few lines:
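Primary human bronchial epithelial cells treated for 24 h; MIG levels measured by ELISA, fitted bidirectionally versus DMSO. Parallel SRB total-protein staining assessed cytotoxicity.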

Read-out in assay [4]: Transforming growth factor beta 1 (TGFb1), TGFB1 (gene 7040)
As to the kind of experiment: BSK_BE3C_TGFb1: BioMAP Diversity Plus: BE3C Assay for Transforming growth factor beta 1 (TGFb1) Biomarker Activity (AID 2283036;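 for outcome: TGF-b1 protein level measured by ELISA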). The conditions noted are these: primary human bronchial epithelial cells; actives raise or lower the signal. Put shortly:
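Primary human lung bronchial epithelial cells; compound exposure 24 h; TGF-b1 by ELISA; bidirectional fit, DMSO baseline. Parallel SRB total-protein staining for cytotoxicity.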

Read-out in assay [5]: urokinase plasminogen activator (uPA), PLAU (gene 5328)
As to the kind of experiment: BSK_BE3C_uPA: BioMAP Diversity Plus: BE3C Assay for urokinase plasminogen activator (uPA) Biomarker Activity (AID 2283038).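 For outcome: uPA protein level quantified by ELISA in cell cultures; uPA read one day after compound addition.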 Particulars: primary human bronchial epithelial cells; actives raise or lower the signal. Put shortly:
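Human primary bronchial epithelial cells were exposed to chemical for 24 h, then uPA levels were measured by ELISA. Responses were fitted bidirectionally against DMSO as negative control and baseline. Parallel SRB staining of total protein gauged overt cytotoxicity.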

Read-out in assay [6]: Urokinase-type plasminogen activator receptor (uPAR), PLAUR (gene 5329)
As to the kind of experiment: BSK_BE3C_uPAR: BioMAP Diversity Plus: BE3C Assay for Urokinase-type plasminogen activator receptor (uPAR) Biomarker Activity (AID 2283039).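 For outcome: cells exposed to compound for one day before measurement.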 Particulars: primary human bronchial epithelial cells; actives raise or lower the signal. In a few lines:
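Human bronchial epithelial primary cells; chemical exposure 24 h; uPAR by ELISA; bidirectional fit vs DMSO control.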

Read-out in assay [7]: Interleukin-6 (IL6), IL6 (gene 3569)
As to the kind of experiment: BSK_CASM3C_IL6: BioMAP Diversity Plus: CASM3C Assay for Interleukin-6 (IL6) Biomarker Activity for (AID 2283040). The conditions noted are these: primary human coronary artery smooth muscle cells; actives raise or lower the signal.

Read-out in assay [8]: Tissue plasminogen activator (tPA), PLAT (gene 5327)
As to the kind of experiment: BSK_BE3C_tPA: BioMAP Diversity Plus: BE3C Assay for Tissue plasminogen activator (tPA) Biomarker Activity (AID 2283041).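 For outcome: tPA level quantified by ELISA one day after compound addition.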 Particulars: primary human bronchial epithelial cells; actives raise or lower the signal. Put shortly: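 Primary human lung bronchial epithelial cultures receive test chemical; after 24 h, tPA is quantified by ELISA, and gain or loss of signal is fitted bidirectionally relative to DMSO baseline.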

Read-out in assay [9]: Interleukin-8 (IL8), CXCL8 (gene 3576)
As to the kind of experiment: BSK_CASM3C_IL8: BioMAP Diversity Plus: CASM3C Assay for Interleukin-8 (IL8) Biomarker Activity (AID 2283042).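 Note: IL-8 protein level quantified by ELISA.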 The conditions noted are these: primary human coronary artery smooth muscle cells; actives raise or lower the signal.

The term AC50 denotes the concentration at which the activity in the assay is half-maximal. Regarding `CCCOC(=O)c1cc(O)c(O)c(O)c1`, the half-maximal activity concentration (AC50) in assay [1] was 2.01 µM (active). Moreover, the outcome in assay [2], in [3], in assay [4], in [5], in [6] and in assay [7] was inactive. The result in [8] and in [9] was inactive.

Take `c1ccc2n[nH]nc2c1`: the outcome in [1], in assay [2], in [3], in assay [4], in [5] and in assay [6] was inactive. For the same compound, the result in assay [7], in [8] and in [9] was inactive.

Turning to `CN(C[C@@H](CC[N+]12CCC(C3CCCCC3)(CC1)CC2)c1ccc(Cl)c(Cl)c1)C(=O)c1cc(C(F)(F)F)cc(C(F)(F)F)c1`, the AC50 was 32 µM (active) in assay [1]; 13.1 µM (active) in assay [2]; 29.6 µM (active) in [3]; 17.5 µM (active) in [4]; 16.6 µM (active) in assay [5]; 13.6 µM (active) in [6]. Further, the AC50 in [7] is 15.9 µM (active); in assay [8], 11.9 µM (active); in assay [9], 24.7 µM (active).

Take `CC(C)(C)c1cc(/C=C2\SC(N)=NC2=O)cc(C(C)(C)C)c1O`: the AC50 is 26.4 µM (active) in assay [1], 3.97 µM (active) in assay [5] and 36.2 µM (active) in [7]. The result in [2], in assay [3], in assay [4], in assay [6], in [8] and in assay [9] was inactive.

Take `O=C1O[C@H]([C@@H](O)CO)C(O)=C1O`: the result in [1], in [2], in assay [3], in [4], in assay [5] and in assay [6] was inactive. Besides, the outcome in [7], in assay [8] and in assay [9] was inactive.

Consider `O=C(Nc1ccc(Cl)cc1)Nc1ccc(Cl)c(Cl)c1`, for which the AC50 is 3.48 µM (active) in assay [1]; 2.52 µM (active) in assay [2]; 1.1 µM (active) in assay [6]; 12.7 µM (active) in assay [7]; 1.73 µM (active) in assay [8]. Further, the result in assay [3], in assay [4], in [5] and in assay [9] was inactive.

As to `CN1C(=O)CC[C@H]1c1cccnc1`, the result in assay [1], in [2], in [3], in assay [4], in assay [5] and in [6] was inactive. Moreover, the result in assay [7], in assay [8] and in [9] was inactive.

Consider `O=C(O)Cn1c(=O)n(Cc2ccc(Br)cc2F)c(=O)c2ccc(Cl)cc21`, for which the result in assay [1], in assay [2], in [3], in assay [4], in assay [5] and in assay [6] was inactive. In addition, the outcome in assay [7] and in [9] was inactive. In addition, the AC50 in assay [8] is 11.5 µM (active).

For the compound `O=C(O)c1ccccc1C(=O)OCc1ccccc1`, the result in assay [1], in assay [2], in assay [3], in assay [4], in assay [5] and in assay [6] was inactive. For the same compound, the outcome in assay [7], in [8] and in assay [9] was inactive.

`CCCCCCCCCCCC[N+](C)(C)C`: the AC50 in [1] is 26.8 µM (active); in assay [2], 21.8 µM (active); in [3], 33.1 µM (active); in [5], 31.6 µM (active); in [6], 33.9 µM (active); in assay [8] it was 15 µM (active). For the same compound, in assay [9], the AC50 was 29.1 µM (active). Besides, the outcome in assay [7] was inactive.

In the case of `C[C@]12CC[C@@H]3c4ccc(O)cc4CC[C@H]3[C@@H]1CCC2=O`, the outcome in assay [1], in [2], in [3], in assay [4], in assay [5] and in assay [6] was inactive. The outcome in [7], in assay [8] and in [9] was inactive.

Regarding `CC(C)(O)c1ccc(CNC(=O)c2cccnc2Oc2ccc3nonc3c2)cc1`, the result in assay [1], in assay [2], in assay [3], in [4], in [5] and in [6] was inactive. Moreover, the result in [8] and in [9] was inactive. For the same compound, the AC50 in assay [7] was 20 µM (active).

Consider `Cc1cc(F)ccc1-c1cc(N2CC[C@@H](O)[C@H]2CO)ncc1N(C)C(=O)C(C)(C)c1cc(C(F)(F)F)cc(C(F)(F)F)c1`, for which the AC50 is 11.2 µM (active) in assay [1]; 13.3 µM (active) in [2]; 13.9 µM (active) in assay [3]; 11.5 µM (active) in assay [4]; 14.8 µM (active) in assay [5]; 14 µM (active) in assay [6]. Moreover, the AC50 in assay [7] is 16.3 µM (active); in assay [8], 9.81 µM (active); in assay [9], 27.8 µM (active).

Regarding `NCc1cccc(C2CCN(C(=O)c3ccc(C#Cc4ccccc4F)o3)CC2)c1`, the AC50 in [1] is 26.2 µM (active); in assay [2] it was 12.4 µM (active); in assay [3] it was 13.7 µM (active); in [4], 13.1 µM (active); in assay [5], 7.93 µM (active); in [6] it was 11.8 µM (active). Also, the AC50 in assay [7] is 33.9 µM (active); in assay [8], 7.07 µM (active); in [9] it was 34.7 µM (active).

Take `O=c1c(-c2ccc(O)cc2)coc2cc(O)cc(O)c12`: the AC50 in assay [1] is 20 µM (active); in assay [7], 11.1 µM (active); in assay [8], 9.33 µM (active); in assay [9], 20 µM (active). Also, the outcome in assay [2], in [3], in assay [4], in [5] and in assay [6] was inactive.

As to `CC[C@@H]1C[C@H](N(Cc2cc(C(F)(F)F)cc(C(F)(F)F)c2)C(C)=O)c2cc(C(F)(F)F)ccc2N1C(=O)OC(C)C`, the outcome in assay [1], in assay [2], in assay [3], in assay [4], in [5] and in [6] was inactive. Also, the outcome in [7], in assay [8] and in assay [9] was inactive.

On to `Cc1c2ccccc2c(C)c2c1ccc1ccccc12`, for which the AC50 is 20 µM (active) in assay [1], 6.06 µM (active) in [4] and 20 µM (active) in assay [7]. The result in [2], in assay [3], in assay [5], in [6], in assay [8] and in [9] was inactive.

Turning to `O=C(OCCCCCCOC(=O)c1ccccc1)c1ccccc1`, the result in [1], in [2], in assay [3], in assay [4], in [5] and in assay [6] was inactive. Further, the outcome in assay [7], in [8] and in assay [9] was inactive.

In the case of `CN(C)c1ccc(C(=C2C=CC(=[N+](C)C)C=C2)c2ccc(N(C)C)cc2)cc1`, the AC50 in [1] was 5.55 µM (active); in assay [2] it was 5.52 µM (active); in [3], 6.32 µM (active); in assay [4], 0.73 µM (active); in [5] it was 1.97 µM (active); in assay [6], 5.52 µM (active). In addition, the AC50 was 6.61 µM (active) in assay [7] and 5.56 µM (active) in assay [9].

Turning to `CO[C@H]1/C=C/O[C@@]2(C)Oc3c(C)c(O)c4c(O)c(c(/C=N/N5CCN(C)CC5)c(O)c4c3C2=O)NC(=O)/C(C)=C\C=C\[C@H](C)[C@H](O)[C@@H](C)[C@@H](O)[C@@H](C)[C@H](OC(C)=O)[C@@H]1C`, the outcome in [1], in assay [2], in [3], in [4], in [5] and in assay [6] was inactive. Moreover, the outcome in assay [7], in assay [8] and in assay [9] was inactive.
